The supplement of paper PMC10849652
Targets with a hit are over-represented here; the source holds about 7,900 in all. About 0.6% of all pairs of compound and target were hits.

Key:
Assay in all cases: log2 fold change, soluble protein after heating vs DMSO (PISA); higher = thermal stabilisation; K562 cells, 10 uM, 30 min; active = over 0.2 and 3.5 SD of the protein, either way, in both replicates (recomputed)
[1] = compound: NC(=O)Nc1cc(-c2cccc(F)c2)sc1C(=O)N[C@H]1CCCNC1
Method in brief: (§1)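 K562 cells (2×10^6 cells/mL) were treated with 10 μM compound for 30 min, and aliquots were heated for 3 min over 48°C-58°C. Pooled aliquots were extracted in PBS with 0.5% NP-40 at 4°C, and the supernatant after 21,000xg for 90 min was measured by TMTpro 16plex LC-MS/MS with channel sums equalised. Reported thermal stability, relative to control samples and from duplicates, is a log2 fold change.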

[2] = compound: NC(=O)c1cnc(N[C@@H]2CCCC[C@@H]2N)nc1Nc1cccc(-n2nccn2)c1
Method in brief: as §1

[3] = compound: NC1(c2ccc(-c3nc4ccn5c(=O)[nH]nc5c4cc3-c3ccccc3)cc2)CCC1
Method in brief: as §1

[4] = compound: NCC(=O)Nc1ccc(-n2nc(C(F)(F)F)cc2-c2ccc3c(ccc4ccccc43)c2)cc1
Method in brief: as §1

entinostat = compound: Nc1ccccc1NC(=O)c1ccc(CNC(=O)OCc2cccnc2)cc1 [entinostat]
Method in brief: as §1

vorinostat = compound: O=C(CCCCCCC(=O)Nc1ccccc1)NO [vorinostat]
Method in brief: as §1

citarinostat = compound: O=C(CCCCCCNC(=O)c1cnc(N(c2ccccc2)c2ccccc2Cl)nc1)NO [citarinostat]
Method in brief: as §1

silmitasertib = compound: O=C(O)c1ccc2c(c1)nc(Nc1cccc(Cl)c1)c1ccncc12 [silmitasertib]
Method in brief: as §1

[5] = compound: O=C1NC(=O)C(c2cnc3ccccn23)=C1c1cn2c3c(cc(F)cc13)CN(C(=O)N1CCCCC1)CC2
Method in brief: as §1

[6] = compound: c1cc(OCCN2CCCCC2)cc(-c2n[nH]c3ccc(-c4nnc[nH]4)cc23)c1
Method in brief: as §1

Measured: log2 fold change

PSMD11 (UniProt O00231)
Sequence of UniProt O00231 (O00231 whole entry, looked up): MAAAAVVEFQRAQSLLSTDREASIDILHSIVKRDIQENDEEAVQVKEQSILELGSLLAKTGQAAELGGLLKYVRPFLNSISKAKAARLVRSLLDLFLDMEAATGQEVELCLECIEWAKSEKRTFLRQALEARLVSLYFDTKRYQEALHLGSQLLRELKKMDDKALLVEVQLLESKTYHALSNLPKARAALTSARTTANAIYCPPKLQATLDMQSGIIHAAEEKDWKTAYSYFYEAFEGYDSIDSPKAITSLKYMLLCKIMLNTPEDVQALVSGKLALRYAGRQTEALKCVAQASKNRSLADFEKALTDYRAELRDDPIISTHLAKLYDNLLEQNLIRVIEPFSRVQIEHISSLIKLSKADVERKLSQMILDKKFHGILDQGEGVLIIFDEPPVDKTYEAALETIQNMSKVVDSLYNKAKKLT
inactive: [1] 0.048 | [2] 0.04 | [3] -0.016 | [4] 0.061 | entinostat -0.012 | vorinostat 0.027 | citarinostat -0.001 | silmitasertib -0.028 | [5] 0.071 | [6] -0.092

PELP1 (UniProt Q8IZL8)
inactive: [1] 0.071 | [2] -0.068 | [3] -0.046 | [4] 0.071 | entinostat -0.022 | vorinostat -0.003 | citarinostat 0.038 | silmitasertib 0.078 | [5] -0.084 | [6] -0.027

PJA2 (UniProt O43164)
inactive: [1] -0.006 | [2] -0.047 | [3] -0.049 | [4] 0.029 | entinostat 0.004 | vorinostat -0.001 | citarinostat -0.005 | silmitasertib 0.026 | [5] -0.059 | [6] -0.075

PML (UniProt P29590)
inactive: [1] 0.021 | [2] -0.027 | [3] -0.029 | [4] 0.015 | entinostat -0.002 | vorinostat -0.059 | citarinostat 0.019 | silmitasertib 0.088 | [5] 0.002 | [6] -0.042

PDLIM7 (UniProt Q9NR12)
inactive: [1] 0.003 | [2] 0.009 | [3] 0.043 | [4] -0.042 | entinostat 0.011 | vorinostat 0.082 | citarinostat 0.037 | silmitasertib -0.017 | [5] 0.021 | [6] -0.026

PSMD3 (UniProt O43242)
inactive: [1] -0.027 | [2] 0.009 | [3] -0.032 | [4] 0.041 | entinostat -0.02 | vorinostat -0.009 | citarinostat -0.009 | silmitasertib 0.008 | [5] 0.014 | [6] -0.082

PRKCD (UniProt Q05655)
Sequence of UniProt Q05655 (Q05655 whole entry, looked up): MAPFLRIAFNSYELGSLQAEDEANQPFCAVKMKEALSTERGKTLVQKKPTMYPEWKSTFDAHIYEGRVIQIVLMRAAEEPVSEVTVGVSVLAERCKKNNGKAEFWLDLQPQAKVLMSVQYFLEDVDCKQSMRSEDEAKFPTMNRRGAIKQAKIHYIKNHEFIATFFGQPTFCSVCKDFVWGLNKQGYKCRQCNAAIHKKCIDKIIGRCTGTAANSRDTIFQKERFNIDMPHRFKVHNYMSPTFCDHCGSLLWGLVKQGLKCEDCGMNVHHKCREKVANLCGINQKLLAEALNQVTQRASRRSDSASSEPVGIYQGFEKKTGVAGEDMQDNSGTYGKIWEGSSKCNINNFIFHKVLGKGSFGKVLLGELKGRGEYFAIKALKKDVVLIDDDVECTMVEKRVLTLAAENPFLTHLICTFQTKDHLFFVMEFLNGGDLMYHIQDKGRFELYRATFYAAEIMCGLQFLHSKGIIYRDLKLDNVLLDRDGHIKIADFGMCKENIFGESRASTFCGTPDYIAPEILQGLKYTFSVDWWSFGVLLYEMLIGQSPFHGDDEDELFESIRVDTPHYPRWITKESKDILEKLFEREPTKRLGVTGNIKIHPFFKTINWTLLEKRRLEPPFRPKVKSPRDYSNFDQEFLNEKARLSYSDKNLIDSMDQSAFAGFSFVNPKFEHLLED
inactive: [1] -0.086 | [2] -0.05 | [3] -0.081 | [4] -0.031 | entinostat 0.024 | vorinostat 0.031 | citarinostat 0.006 | silmitasertib 0.045 | [5] -0.06 | [6] -0.083

PCLAF (UniProt Q15004)
inactive: [1] -0.007 | [2] 0.035 | [3] 0.109 | [4] 0.012 | entinostat -0.04 | vorinostat -0.045 | citarinostat 0.035 | silmitasertib -0.009 | [5] 0.008 | [6] -0.066

PPP1CA (UniProt P62136)
Sequence of UniProt P62136 (P62136 whole entry, looked up): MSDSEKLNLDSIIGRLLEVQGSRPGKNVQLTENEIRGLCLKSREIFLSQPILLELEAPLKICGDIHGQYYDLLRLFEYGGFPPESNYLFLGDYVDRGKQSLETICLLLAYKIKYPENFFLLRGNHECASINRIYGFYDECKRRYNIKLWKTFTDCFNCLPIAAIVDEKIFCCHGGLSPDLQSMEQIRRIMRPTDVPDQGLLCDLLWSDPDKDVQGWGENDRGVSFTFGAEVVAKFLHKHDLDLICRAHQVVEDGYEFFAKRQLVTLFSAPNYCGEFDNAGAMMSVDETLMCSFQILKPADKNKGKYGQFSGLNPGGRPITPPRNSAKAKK
inactive: [1] -0.036 | [2] -0.051 | [3] -0.019 | [4] -0.02 | entinostat -0.012 | vorinostat -0.023 | citarinostat 0.034 | silmitasertib 0 | [5] 0.007 | [6] -0.045

PTRH2 (UniProt Q9Y3E5)
Sequence of UniProt Q9Y3E5 (Q9Y3E5 whole entry, looked up): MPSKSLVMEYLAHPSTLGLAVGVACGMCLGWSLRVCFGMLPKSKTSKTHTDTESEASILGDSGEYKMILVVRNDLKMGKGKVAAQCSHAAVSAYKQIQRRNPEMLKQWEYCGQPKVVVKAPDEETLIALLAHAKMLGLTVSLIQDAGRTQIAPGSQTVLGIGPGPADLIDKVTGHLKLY
inactive: [1] -0.061 | [2] 0.018 | [3] -0.001 | [4] 0.004 | entinostat -0.016 | vorinostat -0.002 | citarinostat 0.047 | silmitasertib 0.007 | [5] -0.089 | [6] 0.005

PITRM1 isoform 2 (UniProt Q5JRX3)
inactive: [1] 0.116 | [2] -0.077 | [3] -0.051 | [4] -0.061 | entinostat 0.097 | vorinostat 0.089 | citarinostat 0.104 | silmitasertib -0.045 | [5] 0.05 | [6] 0.096

PNPLA8 (UniProt Q9NP80)
inactive: [1] -0.035 | [2] 0.007 | [3] -0.038 | [4] -0.038 | entinostat -0.031 | vorinostat 0.111 | citarinostat 0.049 | silmitasertib -0.036 | [5] -0.017 | [6] -0.052

PRKAB2 (UniProt O43741)
inactive: [1] 0.204 | [2] 0.248 | [3] -0.077 | [4] 0.162 | entinostat 0.186 | vorinostat 0.099 | citarinostat -0.1 | silmitasertib 0.031 | [5] 0.121 | [6] -0.47

PPT1 (UniProt P50897)
Sequence of UniProt P50897 (P50897 whole entry, looked up): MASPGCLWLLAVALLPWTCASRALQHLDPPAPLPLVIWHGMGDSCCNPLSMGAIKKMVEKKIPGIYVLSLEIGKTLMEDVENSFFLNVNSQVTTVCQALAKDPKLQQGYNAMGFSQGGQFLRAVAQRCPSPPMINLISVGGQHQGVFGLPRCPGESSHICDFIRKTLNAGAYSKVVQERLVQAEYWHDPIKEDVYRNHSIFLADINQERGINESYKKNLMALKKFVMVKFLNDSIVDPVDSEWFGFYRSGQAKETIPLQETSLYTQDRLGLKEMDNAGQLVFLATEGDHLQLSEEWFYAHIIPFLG
inactive: [1] -0.049 | [2] -0.095 | [4] -0.096 | entinostat -0.03 | vorinostat -0.036 | citarinostat 0.053 | silmitasertib 0.019 | [5] -0.041 | [6] -0.041
active: [3] -0.338

PIKFYVE (UniProt Q9Y2I7)
inactive: [1] 0.029 | [2] -0.055 | [3] -0.256 | [4] -0.072 | entinostat 0.09 | vorinostat 0.021 | citarinostat -0.047 | silmitasertib 0.006 | [5] -0.069 | [6] -0.08

PRKACB isoform 2 (UniProt P22694)
inactive: [1] 0.078 | [2] -0.11 | [3] -0.173 | [4] -0.02 | entinostat 0.001 | vorinostat 0.04 | citarinostat 0.015 | silmitasertib -0.002 | [5] -0.119 | [6] -0.065

PSMC5 (UniProt P62195)
inactive: [1] 0.034 | [2] -0.001 | [3] 0.007 | [4] 0.054 | entinostat -0.021 | vorinostat -0.004 | citarinostat -0.021 | silmitasertib -0.005 | [5] 0.063 | [6] -0.075

PRMT8 (UniProt Q9NR22)
Sequence of UniProt Q9NR22 (Q9NR22 whole entry, looked up): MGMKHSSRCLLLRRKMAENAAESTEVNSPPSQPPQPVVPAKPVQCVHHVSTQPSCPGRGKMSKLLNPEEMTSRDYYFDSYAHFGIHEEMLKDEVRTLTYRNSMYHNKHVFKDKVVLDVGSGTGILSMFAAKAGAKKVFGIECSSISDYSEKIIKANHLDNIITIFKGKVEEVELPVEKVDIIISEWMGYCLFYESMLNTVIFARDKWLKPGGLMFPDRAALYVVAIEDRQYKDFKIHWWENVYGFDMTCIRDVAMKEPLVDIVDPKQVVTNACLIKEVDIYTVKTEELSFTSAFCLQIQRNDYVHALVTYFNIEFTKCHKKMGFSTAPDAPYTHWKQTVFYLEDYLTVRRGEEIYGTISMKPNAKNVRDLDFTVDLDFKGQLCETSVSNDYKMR
inactive: [2] -0.149 | [3] -0.118 | [4] -0.054 | entinostat 0.21 | vorinostat 0.029 | citarinostat -0.031 | silmitasertib -0.039 | [5] -0.057 | [6] -0.006
active: [1] 0.403

PLBD2 (UniProt Q8NHP8)
inactive: [1] -0.002 | [2] 0.049 | [3] -0.091 | [4] -0.004 | entinostat -0.008 | vorinostat -0.073 | citarinostat 0.003 | silmitasertib 0.017 | [5] 0.001 | [6] -0.006

PTPMT1 (UniProt Q8WUK0)
Sequence of UniProt Q8WUK0 (Q8WUK0 whole entry, looked up): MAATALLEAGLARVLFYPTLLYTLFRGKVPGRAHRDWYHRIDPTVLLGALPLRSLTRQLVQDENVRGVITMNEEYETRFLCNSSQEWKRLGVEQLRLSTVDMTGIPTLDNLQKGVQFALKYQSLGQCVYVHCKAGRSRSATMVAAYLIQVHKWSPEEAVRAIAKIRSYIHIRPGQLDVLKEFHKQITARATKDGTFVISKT
inactive: [1] -0.087 | [2] -0.264 | [3] -0.263 | [4] -0.166 | entinostat 0.073 | vorinostat 0.049 | citarinostat 0.014 | silmitasertib 0.032 | [5] -0.015 | [6] -0.082

PYGL (UniProt P06737)
inactive: [1] 0.135 | [2] 0.012 | [3] -0.023 | [4] 0.016 | entinostat 0.028 | vorinostat 0.01 | citarinostat 0.039 | silmitasertib 0.034 | [5] -0.043 | [6] -0.041

PPP2R5A (UniProt Q15172)
Sequence of UniProt Q15172 (Q15172 whole entry, looked up): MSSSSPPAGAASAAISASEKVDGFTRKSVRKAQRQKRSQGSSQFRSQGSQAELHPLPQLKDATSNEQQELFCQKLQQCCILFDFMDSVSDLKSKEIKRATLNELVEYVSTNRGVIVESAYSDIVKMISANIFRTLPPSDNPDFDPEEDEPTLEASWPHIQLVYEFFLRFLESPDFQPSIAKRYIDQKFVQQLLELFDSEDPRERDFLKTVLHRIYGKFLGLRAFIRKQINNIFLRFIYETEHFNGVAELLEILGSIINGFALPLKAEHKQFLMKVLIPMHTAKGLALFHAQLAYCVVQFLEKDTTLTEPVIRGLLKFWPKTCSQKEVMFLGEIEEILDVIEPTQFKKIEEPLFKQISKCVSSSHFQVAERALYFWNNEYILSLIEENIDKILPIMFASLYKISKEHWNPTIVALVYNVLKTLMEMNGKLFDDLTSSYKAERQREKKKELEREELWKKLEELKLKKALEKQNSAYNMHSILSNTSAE
active: [3] -0.254
inactive: [1] 0.098 | [2] 0.009 | [4] -0.013 | entinostat 0.094 | vorinostat 0.106 | citarinostat 0.114 | silmitasertib -0.059 | [5] -0.044 | [6] -0.021

PSME4 (UniProt Q14997)
inactive: [1] 0.047 | [2] -0.054 | [3] -0.204 | [4] -0.03 | entinostat 0.011 | vorinostat 0.127 | citarinostat 0.047 | silmitasertib -0.007 | [5] 0.02 | [6] -0.092

PRPSAP2 (UniProt O60256)
Sequence of UniProt O60256 (O60256 whole entry, looked up): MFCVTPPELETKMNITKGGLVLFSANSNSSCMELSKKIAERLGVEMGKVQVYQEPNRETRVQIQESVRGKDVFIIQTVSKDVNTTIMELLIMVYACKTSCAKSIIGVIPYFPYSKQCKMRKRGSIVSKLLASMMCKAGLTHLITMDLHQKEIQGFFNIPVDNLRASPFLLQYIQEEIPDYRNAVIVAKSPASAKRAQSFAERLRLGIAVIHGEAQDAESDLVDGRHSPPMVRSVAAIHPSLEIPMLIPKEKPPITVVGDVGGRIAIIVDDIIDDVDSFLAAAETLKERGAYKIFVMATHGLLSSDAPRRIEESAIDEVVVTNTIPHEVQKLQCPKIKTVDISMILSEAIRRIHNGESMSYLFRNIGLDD
inactive: [1] -0.146 | [2] 0.1 | [3] 0.019 | [4] 0.034 | entinostat -0.109 | vorinostat 0.003 | citarinostat -0.02 | silmitasertib 0.011 | [5] -0.052 | [6] -0.03

PPP2R5C isoform 5 (UniProt Q13362)
Sequence of UniProt Q13362 (Q13362 whole entry, looked up): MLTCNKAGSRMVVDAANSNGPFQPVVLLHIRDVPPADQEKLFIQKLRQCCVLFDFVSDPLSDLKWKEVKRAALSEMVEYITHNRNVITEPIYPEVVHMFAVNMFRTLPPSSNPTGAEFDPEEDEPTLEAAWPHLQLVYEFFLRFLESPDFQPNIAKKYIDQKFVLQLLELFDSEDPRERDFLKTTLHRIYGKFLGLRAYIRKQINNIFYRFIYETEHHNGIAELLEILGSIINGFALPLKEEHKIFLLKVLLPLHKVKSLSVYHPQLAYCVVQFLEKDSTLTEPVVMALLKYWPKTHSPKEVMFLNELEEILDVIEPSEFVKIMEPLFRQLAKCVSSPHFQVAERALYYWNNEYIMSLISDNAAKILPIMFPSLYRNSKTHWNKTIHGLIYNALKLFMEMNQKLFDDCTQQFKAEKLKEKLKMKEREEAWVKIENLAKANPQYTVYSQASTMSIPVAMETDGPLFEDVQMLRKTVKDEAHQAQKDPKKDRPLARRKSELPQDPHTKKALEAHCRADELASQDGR
inactive: [1] 0.003 | [2] 0.011 | [3] -0.134 | [4] -0.027 | entinostat 0.018 | vorinostat -0.044 | citarinostat 0.169 | silmitasertib -0.005 | [5] -0.053 | [6] -0.01

PAK4 (UniProt O96013)
Sequence of UniProt O96013 (O96013 whole entry, looked up): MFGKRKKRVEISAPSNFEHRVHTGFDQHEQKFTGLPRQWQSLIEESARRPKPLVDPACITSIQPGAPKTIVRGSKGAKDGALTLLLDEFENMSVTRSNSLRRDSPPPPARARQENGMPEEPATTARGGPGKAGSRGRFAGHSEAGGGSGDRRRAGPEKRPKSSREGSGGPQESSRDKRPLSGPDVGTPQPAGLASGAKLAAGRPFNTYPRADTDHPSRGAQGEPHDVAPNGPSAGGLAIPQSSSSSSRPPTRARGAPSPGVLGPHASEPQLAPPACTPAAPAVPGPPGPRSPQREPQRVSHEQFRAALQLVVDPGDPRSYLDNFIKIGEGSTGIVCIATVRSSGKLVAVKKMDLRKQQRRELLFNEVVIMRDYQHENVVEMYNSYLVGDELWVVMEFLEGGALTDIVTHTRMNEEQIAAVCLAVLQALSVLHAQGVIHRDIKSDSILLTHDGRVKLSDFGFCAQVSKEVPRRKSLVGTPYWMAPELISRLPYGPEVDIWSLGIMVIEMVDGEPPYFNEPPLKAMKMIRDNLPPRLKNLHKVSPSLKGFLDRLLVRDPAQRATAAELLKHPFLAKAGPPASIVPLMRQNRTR
inactive: [1] 0.048 | [3] 0.015 | [4] -0.038 | entinostat -0.083 | vorinostat 0.01 | citarinostat 0.003 | silmitasertib 0.041 | [5] 0.017 | [6] -0.039
active: [2] 0.388

PSMC6 (UniProt P62333)
Sequence of UniProt P62333 (P62333 whole entry, looked up): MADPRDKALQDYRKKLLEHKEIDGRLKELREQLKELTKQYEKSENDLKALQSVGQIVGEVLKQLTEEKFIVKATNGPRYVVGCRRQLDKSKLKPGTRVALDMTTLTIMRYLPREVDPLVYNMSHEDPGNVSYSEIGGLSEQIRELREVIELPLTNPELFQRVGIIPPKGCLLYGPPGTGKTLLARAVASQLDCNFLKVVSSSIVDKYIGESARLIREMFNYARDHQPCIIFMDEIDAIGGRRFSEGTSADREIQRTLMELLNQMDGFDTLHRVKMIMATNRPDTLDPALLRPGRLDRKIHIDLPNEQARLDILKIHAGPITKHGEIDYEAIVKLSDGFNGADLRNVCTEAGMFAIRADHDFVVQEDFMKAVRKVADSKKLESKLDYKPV
inactive: [1] 0.007 | [2] 0.015 | [3] 0.069 | [4] 0.075 | entinostat -0.015 | vorinostat -0.005 | citarinostat -0.048 | silmitasertib -0.035 | [5] 0.072 | [6] -0.075

POLR2I (UniProt P36954)
inactive: [1] -0.025 | [2] 0.115 | [3] 0.102 | [4] 0.067 | entinostat 0.114 | vorinostat -0.243 | citarinostat -0.09 | silmitasertib 0.028 | [5] -0.091 | [6] -0.005

PECAM1 (UniProt P16284)
inactive: [1] 0.005 | [2] 0.092 | [3] 0.034 | [4] 0.053 | entinostat -0.13 | vorinostat -0.057 | citarinostat 0.033 | silmitasertib -0.039 | [5] -0.064 | [6] -0.023

PTPN23 (UniProt Q9H3S7)
inactive: [1] -0.039 | [2] 0.011 | [3] -0.081 | [4] -0.063 | entinostat 0.06 | vorinostat 0.05 | citarinostat 0.05 | silmitasertib 0.037 | [5] -0.065 | [6] -0.024

PDE4DIP isoform 4 (UniProt Q5VU43)
inactive: [1] 0.113 | [2] -0.006 | [3] 0.009 | [4] 0.011 | entinostat 0.015 | vorinostat -0.025 | citarinostat 0.018 | silmitasertib -0.041 | [5] -0.03 | [6] -0.039
